Assay results as given in PubChem BioAssay AID1117361 (Southern Research Institute, 2015).
Screen size: about 3,600 compounds; about 900 (25%) were called active. These entries were drawn from the full list. Results with a measured potency or affinity are listed apart. A number with no mark means an inactive call. The rule behind the calls is not given here.

molecular target: Protein Tat (Human immunodeficiency virus type 1 group M subtype B (isolate HXB2)) (UniProt P04608); assay: HIV-1 Tat–TAR interaction blockers – biochemical, fluorescence polarization, FAM-labeled TAR RNA, counter-screen for Vif-APOBEC3G degradation inhibitor project, dose response (AID 1117361); conditions: Tat-TAR RNA binding; series mostly up to 100 µM; inhibition: at the top concentration

| Compound | inhibition | outcome |
| --- | --- | --- |
| CCOC(=O)C1=C(CN2CCN(c3ccc(F)cc3)CC2)NC(=O)NC1c1cccs1 (stereo unspecified) | 9.46% | – |
| Cc1ccc(C(=O)C2C(c3cccs3)NC(=O)NC2(O)C(F)(F)F)cc1 (stereo unspecified) | 6.76% | – |
| Cn1cccc1C(=O)NC(=O)COC(=O)CC12CC3CC(CC(Br)(C3)C1)C2 | 16.7% [at 50 µM] | – |
| O=C(Cc1ccccc1)Nc1scc(-c2ccccc2)c1C(=O)N1CCOCC1 | 8.11% | – |
| CC1=C(C(=O)OCC(Cl)(Cl)Cl)N2C(=O)C(NC(=O)Cc3ccccc3)C2SC1 (stereo unspecified) | – | inactive |
| CC(=O)[C@@]1(O)CC[C@H]2[C@@H]3CCC4=CC(=O)CC[C@]4(C)[C@H]3CC[C@@]21C | 7.42% | – |
| Cc1sc(-c2ccncc2)nc1OC(=O)c1ccccc1 | 8.87% | – |
| COc1ccc(S(=O)(=O)NC2CC(C)(C)NC(C)(C)C2)c(C)c1C | 3.41% | – |
| Cc1sc2nc(C)n(/N=C/c3ccccc3O)c(=O)c2c1C | – | inactive |
| C=CCNC(=O)c1cc(=O)c2ccccc2o1 | 1.35% | – |
| Cc1nn(-c2ccc(Cl)cc2)c2[nH]c(=O)c(CNCc3ccc4c(c3)OCO4)cc12 | 4.05% | – |
| O=c1oc(/C=C/c2ccccc2)nc2sc3c(c12)CCC3 | 6.76% | – |
| O=[N+]([O-])c1cc(C(F)(F)F)ccc1N1CCN(S(=O)(=O)c2ccc3ccccc3c2)CC1 | 4.09% | – |
| COC(=O)C1=C(Nc2ccc(OC)cc2)C=C(C)C(C(=O)OC)C1c1ccc(C)cc1 (stereo unspecified) | 1.36% | – |
| CC1(C)CC(NS(=O)(=O)c2ccccc2)CC(C)(C)N1 | 2.73% | – |
| CC1(C)C2CCC1(C)C(NC1=NCCC1)C2 (stereo unspecified) | 6.08% | – |
| CCCN(CCC)C(=O)c1cc(-c2ccc3c(c2)OCO3)nc2ccccc12 | 6.76% | – |
| CC(=NCc1ccc2c(c1)OCO2)C1=C(O)c2ccccc2C1=O | 1.35% | – |
| CC(OC(=O)CC1CCCC1)C(=O)Nc1ccc(Cl)cn1 (stereo unspecified) | – | inactive |
| Nn1c(SCC(=O)NC2CCCc3ccccc32)nnc1-c1cccs1 (stereo unspecified) | 1.35% | – |
| COc1ccccc1CNS(=O)(=O)c1cccc(S(=O)(=O)N2CCOCC2)c1 | – | inactive |
| COC(=O)C1C2CCC(C2)C1C(=O)OCC(=O)c1ccc(C)cc1 (stereo unspecified) | – | inactive |
| CC(C)CC(=O)N(c1ccc(F)cc1)C1C=CS(=O)(=O)C1 (stereo unspecified) | 2.03% | – |

| Compound | inhibition | outcome |
| --- | --- | --- |
| O=C(CCl)N1N=C(c2ccco2)CC1c1ccco1 (stereo unspecified) | – | inactive |
| Cc1cc(C)cc(NC(=S)NC(=O)CCN2C(=O)c3ccccc3C2=O)c1 | 2.7% | – |
| CCCCOc1cccc(C(=O)NC(=S)Nc2ccc(Cl)c(C(=O)O)c2)c1 | – | inactive |
| CC(=O)Nc1ccc(S(=O)(=O)Nc2cccc(-c3nc4ccccc4o3)c2)cc1 | 3.38% | – |
| COc1ccc(N2CCN(c3nc4ccccc4nc3NS(=O)(=O)c3ccccc3)CC2)cc1 | 17.6% | – |
| COC(=O)c1ccc(C)c(NS(=O)(=O)c2ccc(NC(C)=O)cc2)c1 | – | inactive |
| CCc1ccc(-c2cc(C(=O)Nc3ccc(S(=O)(=O)NC(C)=O)cc3)c3ccccc3n2)cc1 | 21.6% | – |
| COc1ccc(NCc2nnc(SCC(=O)N3CCCc4ccccc43)o2)cc1 | 7.43% | – |
| O=c1oc(-c2cccnc2)nc2ccccc12 | – | inactive |
| FC(F)Oc1ccccc1NC(=S)Nc1cccnc1 | 4.12% | – |
| CC(C)(C)c1ccc(NC(=S)NCc2cccnc2)cc1 | – | inactive |
| COc1ccc(N2C(=O)C3CCCN3C2c2ccc(C)cc2)cc1 (stereo unspecified) | – | inactive |
| Cn1c(CNC(=O)C2CCCCC2)cc2cc(Cl)ccc21 | – | inactive |
| CS(=O)(=O)N1CCC(C(=O)NCCc2ccccc2)CC1 | – | inactive |
| CC(CN1CCN(C)CC1)OC(=O)c1ccccc1Cl (stereo unspecified) | – | inactive |
| COc1ccc(C)cc1NC(=O)c1[nH]c(C)c(C(C)=O)c1C | 4.73% | – |
| COc1ccccc1N1CCN(C(=O)C(F)F)CC1 | 0.33% | – |
| O=C(NCc1ccc(N2CCCC2=O)cc1)NC1CCCCC1 | 1.35% | – |
| Cc1ccc2nc(C3CCN(CC(=O)Nc4ccc5c(c4)OCCO5)CC3)[nH]c2c1 | 4.73% | – |
| O=C1NC2(CCCCC2)NN1c1ccccc1 | 1.35% | – |
| O=C(O)c1ccc2c(c1)C(c1ccccc1)OC2=O (stereo unspecified) | 24.6% | – |
| Cc1cc(C)c2c(c1)[C@@H]1C=CC[C@@H]1[C@H](c1ccc(S(=O)(=O)N3CCOCC3)cc1)N2 | 19.8% | – |
| CCC(C)NS(=O)(=O)c1ccc(S(=O)(=O)N(CC(=O)Nc2ccccc2)CC2CCCO2)cc1 (stereo unspecified) | – | inactive |

| Compound | inhibition | outcome |
| --- | --- | --- |
| COc1ccccc1S(=O)(=O)Cc1ccc(C(=O)N2CCN(c3ccccn3)CC2)o1 | 8.78% | – |
| CCN1CCN(CCCNC(=O)c2ccc3c(c2)NC(=O)c2ccccc2S3)CC1 | – | inactive |
| CC1(C)CC(=O)C2=C(C1)N(Cc1ccc(F)cc1)C(=O)C2(NC(=O)c1cccnc1)C(F)(F)F (stereo unspecified) | 1.35% | – |
| CC(=O)Nn1cc2c(=O)n(C)c(=O)n(C)c2c1 | 13.5% | – |
| CCN(CC)CCN1C(=O)c2ccccc2NC1c1ccc(N(C)C)cc1 (stereo unspecified) | – | inactive |
| COc1cc(NC(=O)c2cc3nc(C)cc(C)n3n2)c(OC)cc1Cl | 8.78% | – |
| Cc1ccc2c(c1)c(CC(=O)Nc1ccc(C)c(F)c1)c(C(=O)O)n2C | – | inactive |
| Nc1ccc(-c2nc3cc(N)ccc3n2CCO)cc1 | – | inactive |
| COc1ccc(S(=O)(=O)NCc2ccccn2)c(Cl)c1Cl | 1.35% | – |
| CCN(CC)CCNC(=O)CCn1c(=S)[nH]c2cc3c(cc2c1=O)OCO3 | – | inactive |
| C=CCn1cc(-c2ccccc2)cc(C#N)c1=O | 5.41% | – |
| Cc1ccc(CSc2nc3c(c(N(C)C)n2)CCCC3)cc1 | – | inactive |
| CCN(CC)CCCNC(=O)CSc1nc(-c2cccs2)cc(C(F)(F)F)n1 | – | inactive |
| COC(=O)/C=c1\sc2n(c1=O)C(C)=CC(C)(C)N=2 | 1.36% | – |
| CCOC(=O)CCC(=O)N1CCOCCN(C(=O)CCC(=O)OCC)CCOCC1 | 2.7% | – |
| Cc1ccc(N=Cc2nc(-c3ccc(C)cc3)oc2O)cc1 | – | inactive |
| CC(C)(C)NC(=O)CSc1nnc(-c2ccccn2)n1Cc1ccccc1 | – | inactive |
| COc1ccc(CNC(=O)c2c(-c3cc(Cl)c(OC)c(Cl)c3)noc2C)cc1 | – | inactive |
| OCCCNc1ncnc2c1[nH]c1ccccc12 | – | inactive |
| CC(=O)Nc1cccc(-c2cc(-c3c(Cl)cccc3Cl)no2)c1 | – | inactive |
| O=C(CCn1nc(-c2ccccc2)ccc1=O)N1CCCC1 | 8.11% | – |
| CN1CCN(S(=O)(=O)c2ccc(NC(=S)NC(=O)c3ccc(Cl)cc3)cc2)CC1 | 6.14% | – |
| Cc1cccc(OCCCC(=O)NC(C)c2ccccc2)c1 (stereo unspecified) | 5.46% | – |

| Compound | inhibition | outcome |
| --- | --- | --- |
| CCn1c(=O)cc(N2CCC3(CC2)OCCO3)[nH]c1=O | 16.2% | – |
| Cn1cc(Cl)c(C(=O)Nc2nc3ccccc3s2)n1 | – | inactive |
| CCC(C)(c1nnnn1-c1c(C)cccc1C)N(N=O)c1ccccc1Cl (stereo unspecified) | – | inactive |
| CSCCC(NS(=O)(=O)c1ccc2c(c1)oc(=O)n2C)C(=O)NC1CCCc2ccccc21 (stereo unspecified) | 5.41% | – |
| COc1ccc(S(N)(=O)=O)cc1C(=O)OCC(=O)NC(C)(C#N)C1CC1 (stereo unspecified) | 7.42% | – |
| O=c1cc(O)nc(SCc2ccccc2Cl)[nH]1 | 10.8% | – |
| CSc1nc(N)c(C#N)c(-c2ccccc2Cl)c1C#N | 3.38% | – |
| COc1ccc(C2(O)CCN(Cc3nnnn3Cc3ccc(F)cc3)CC2)cc1 | – | inactive |
| CC(C)(C)NCCCCOc1ccc(F)cc1 | 3.01% | – |
| CCOc1ccc(NC(=O)c2ccccc2NS(C)(=O)=O)cc1 | – | inactive |
| Cc1c(O)nc(SCC(=O)Nc2ccc3c4c(cccc24)CC3)n(-c2ccc(F)cc2)c1=O | 3.3% | – |
| CCOc1ccc(NC(=O)Cn2cncc2-c2ccc([N+](=O)[O-])cc2)cc1 | 6.82% | – |
| Cc1cc(C)nc(N2N=C(C(C)(C)C)CC2=O)n1 | 1.36% | – |
| COCCn1nnnc1C(c1cc2ccc(C)cc2[nH]c1=O)N(Cc1ccco1)Cc1cccs1 (stereo unspecified) | 29.3% | – |
| COc1cc2cc(C(c3nnnn3C3CCCC3)N(C)C3CCCCC3)c(=O)[nH]c2cc1OC (stereo unspecified) | – | inactive |
| CCCN(CC(=O)Nc1ccccc1OC)C(=O)CSc1ccc(Br)cc1C | 14% | – |
| COc1ccc(NC(=O)CSc2nc(C)cc(C)n2)cc1 | 6.76% | – |
| COc1ccc(NC(=O)CSc2nnc(C)n2Cc2ccccc2)cc1 | – | inactive |
| CSc1nc(C)cc(SCC(=O)Nc2ccccc2)n1 | 6.08% | – |
| CC(=O)Nc1c(O)nc(SCC(=O)Nc2ccc(C(C)=O)cc2)[nH]c1=O | 14.3% | – |
| CCN(CC)S(=O)(=O)c1ccc(NC(=O)CSc2nnc(-c3cccc(OC)c3)n2C)cc1 | 2.73% | – |
| COc1cccc(NC(=O)CSc2nnnn2C(C)C)c1 | 3.38% | – |
| Cc1ccc[n+](CC(=O)c2cc3ccccc3oc2=O)c1 | 10.8% | – |

| Compound | inhibition | outcome |
| --- | --- | --- |
| CCCc1nc(SCc2cccnc2)c2c(=O)n(C)c(=O)n(C)c2n1 | 3.38% | – |
| O=C(NCc1ccc2c(c1)OCO2)C1CCCN1C(=O)Nc1ccccc1 (stereo unspecified) | 2.7% | – |
| CCn1c(=O)oc2cc(NC(=O)CCl)ccc21 | – | inactive |
| COC(=O)Cn1ncn2c(cc3oc(C)cc32)c1=O | 22.3% | – |
| O=C(Cn1c(/C=C/c2ccccc2)nc2ccccc21)Nc1ccc(F)cc1 | 8.19% | – |
| Cc1ccnc(NS(=O)(=O)c2ccc(NC(=O)Cc3cccs3)cc2)n1 | – | inactive |
| CCCCN(CCCC)S(=O)(=O)c1ccc(NC(=O)Cc2cccs2)cc1 | 10.2% | – |
| O=C(Nc1ccc2nc(-c3ccccc3)[nH]c2c1)c1cccs1 | 1.35% | – |
| CC(C)OCCCNC(=O)c1cccs1 | – | inactive |
| CN(Cc1cn(C)nc1-c1cccc(Cl)c1)Cc1nccn1C | – | inactive |
| N#Cc1nc(Cc2ccccc2)oc1NCCCn1ccnc1 | 6.76% | – |
| O=C(COc1ccc(F)cc1)Nc1ccc(-n2cnnn2)cc1 | 3.38% | – |
| CCOC(=O)C1CCN(C(=O)C2CCN(c3nc4ccc(OC)cc4s3)CC2)CC1 | 4.77% | – |
| CCOC(=O)C1CCCN(CCC(=O)Nc2ccc3c(c2)CCC3)C1 (stereo unspecified) | 1.36% | – |
| Cn1c(CN2CCCC2)nc2cc(NC(=O)Nc3ccccc3)ccc21 | – | inactive |
| O=C(Nc1ccc2c(c1)OCCO2)N1CCN(c2ccccc2)CC1 | 10.1% | – |
| C/C(=C/C(=O)NCc1ccccc1)C(=O)O | 8.78% | – |
| CN(C)c1ccc(N/C=C/C(=O)c2ccco2)cc1 | 1.36% | – |
| O=C(Nc1ccccc1C(F)(F)F)c1cc(-c2ccc(O)cc2)on1 | – | inactive |
